Sampled rows, rich in hits. Any-hit rate of the full collection: about 4.2%.
Sfp PPTase inh – blocks B. subtilis Sfp PPTase activity | Q9F4F7 | Biochemical Sfp PPTase activity, qHTS | Potency, µM, usual class: inhibitors | 3.5% of 310,000 active | AID 1490;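 further: the enzyme is Sfp with the accession as filed and its product quenches rhodamine fluorescence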
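Reaction rates are the 30-min fluorescence difference (ex 525, em 598 nm) in wells containing 15 nM Sfp, 5 uM rhodamine-CoA and 12.5 uM BHQ-2-YbbR at pH 7.6 with 10 mM MgCl2.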
TCR act – T cell receptor activation; primary human leukocytes, anti-CD3, IL-2 HTRF, 48 h; Potency, µM (doses to about 9.22 µM), actives largely listed as activators; 330,000 tested, under 10 active; AID 504894
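Primary human leukocytes were stimulated with a-CD3 beads plus compounds for 48 hr without co-stimulation; secreted IL-2 was quantified by HTRF using a-IL-2-K (europium cryptate) and a-IL-2-d2, excited at 320nm with acceptor emission read at 665nm.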
uPA generation – inhibitors of cell surface uPA generation. cell surface uPA generation assay, qHTS. Potency, µM (titrated, usually from 38.3 µM), hits mostly inhibitors. 0.31% of 330,000 active. AID 540303; active means well fitted inhibition curve with a large enough effect; inconclusive means small, poorly fitted or top-dose-only effect; inactive means no such curve, though single readings can be large or run the other way; tested in mouse RAW 264.7 cells; further: nearly all actives have a fitted effect of over 55% in size
ClpP mod – qHTS Assay for Activators of ClpP; ATP-dependent Clp protease proteolytic subunit (Bacillus subtilis (strain 168)), P80244; purified B. subtilis ClpP, FRET peptide cleavage, 20 min; Potency, µM (doses to about 57.5 µM); 1.9% of 340,000 active; active means well fitted falling curve with a large enough effect; inconclusive means small, poorly fitted or top-dose-only effect; inactive means no such curve, though single readings can be large or run the other way; further: the source files actives as falling curves though it sought activators and does not explain the sign; nearly all actives have a fitted effect of over 65% in size
Target sequence (P80244 whole entry, looked up): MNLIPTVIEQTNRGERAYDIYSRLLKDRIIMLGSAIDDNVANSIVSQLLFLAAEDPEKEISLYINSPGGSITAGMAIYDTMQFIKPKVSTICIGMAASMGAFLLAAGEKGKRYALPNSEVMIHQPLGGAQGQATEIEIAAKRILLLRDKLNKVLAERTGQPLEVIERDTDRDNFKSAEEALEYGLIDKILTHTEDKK
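FRET quenching reversal measured ClpP activation: 10 microg/mL B. subtilis ClpP at pH 8 with the FRET-FV decapeptide, read at 430 nm after 320 nm excitation. The 20-min minus 0-min signal was scaled between DMSO/no-enzyme wells and ADEP (5.8 microM final).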
Hits are given with their value; ! = not active in a repeat. Unless noted, the call rests on the fitted dose curve; in most records, active means well fitted curve in the direction sought with a large enough effect; inconclusive means small, poorly fitted or top-dose-only effect, or another doubt; inactive means no such curve, though single readings can be large; an effect the other way counts as inactive or inconclusive.

For CCc1ccc(NC(=O)CSc2nnc(-c3nonc3NC(C)=O)n2-c2ccccc2)cc1 the results were ClpP mod inactive.
For COc1cccc(-c2nnc3n2N=C(c2ccccc2OC)CS3)c1 the results were Sfp PPTase inh inactive.
Cc1ccc(C(C)C)c(OCC(=O)Nc2ccc(S(=O)(=O)Nc3onc(C)c3C)cc2)c1 was read as ClpP mod inactive.
`CN(C)S(=O)(=O)N1C(=O)c2ccccc2C1=O` gave Sfp PPTase inh 12.6µM, TCR act inactive, uPA generation inactive and ClpP mod inactive.
Screening COc1cc(C=O)c([N+](=O)[O-])cc1OC returned Sfp PPTase inh inactive.
For CCOC(=O)c1ccc(-n2c(=S)sc3c(=O)[nH]c(C)nc32)cc1 the results were Sfp PPTase inh 13µM, TCR act inactive and ClpP mod inactive.
Screening COc1ccc(C2C(C#N)C(C#N)N3CCCN23)cc1 (centres undefined) returned Sfp PPTase inh inactive, TCR act inactive, uPA generation inactive and ClpP mod 32µM.
O=C(CCSc1ccc(Cl)cc1)N1CCN(c2ccc(O)cc2)CC1 was read as Sfp PPTase inh 79µM, TCR act inactive and uPA generation inactive.
`Cc1cc(C)cc(NC(=O)Cn2c(-c3ccccc3Cl)nc3ccccc32)c1` gave Sfp PPTase inh inconclusive, TCR act inactive, uPA generation inactive and ClpP mod 28µM.
`Cc1ccc(/C=C/C(=O)N2CCN(Cc3ccccc3)CC2)o1` gave Sfp PPTase inh inactive, TCR act inactive, uPA generation inactive and ClpP mod inactive.
COc1ccc(S(=O)(=O)N(CC(=O)NCc2ccncc2)c2ccc(C)cc2)cc1OC was read as Sfp PPTase inh inactive, TCR act inactive and uPA generation inactive.
For COc1cccc(OC)c1-c1nnc(-c2cn(C)c3ccccc23)o1 the results were Sfp PPTase inh inactive, TCR act inactive, uPA generation inactive and ClpP mod 11.2µM.
Screening Cn1cc(P(=O)(N2CCOCC2)N2CCOCC2)cc1P(=S)(N1CCOCC1)N1CCOCC1 returned Sfp PPTase inh 20µM, TCR act inactive and uPA generation inactive.
For COc1ccc(C2(c3ccc(OC)cc3)NC(=O)N(CC(=O)Nc3ccccc3C)C2=O)cc1 the results were Sfp PPTase inh 79.4µM, TCR act inactive, uPA generation inactive and ClpP mod inactive.
Cc1ccc(C2=NN(C(=O)CSc3nc4ncc(Cl)cc4[nH]3)C(c3ccco3)C2)cc1 (centres undefined) was read as Sfp PPTase inh 45µM, TCR act inactive and uPA generation inactive.
`COc1ccc(-c2noc(N(c3ccc(F)c(Cl)c3)c3nc(-c4ccc(OC)c(OC)c4)no3)n2)cc1OC` gave ClpP mod inactive.
Cc1cccc(CNC(=O)Cn2c(-c3cccs3)cc3ccccc32)c1 was read as ClpP mod 14µM.
Screening Cc1cccc(Cc2c(C)[nH]c(=O)c(C#N)c2C)c1 returned Sfp PPTase inh inactive, TCR act inactive, uPA generation inactive and ClpP mod inactive.
`COc1cccc(-c2nc(CC(=O)O)cs2)c1OC` gave Sfp PPTase inh inactive, uPA generation inactive and ClpP mod 13µM.
Screening Brc1ccc2c(ccc[n+]2CCc2ccccc2)c1 returned ClpP mod inactive.
For COc1ccccc1N(CC(=O)Nc1ccc2c(c1)OCO2)S(=O)(=O)c1ccc(C)cc1 the results were ClpP mod inactive.
`Cc1ccccc1NC1=C(C(=O)c2ccccc2)N(C)S(=O)(=O)c2ccccc21` gave Sfp PPTase inh inactive, TCR act inactive, uPA generation inactive and ClpP mod inactive.
`COc1ccc(C2CC(c3cccs3)=NN2S(C)(=O)=O)cc1` (centres undefined) gave Sfp PPTase inh inactive, TCR act inactive and uPA generation inactive.
`O=C1CCN(CCc2ccccc2)CCN1C(CSc1ccc(Br)cc1)c1ccccc1` (centres undefined) gave Sfp PPTase inh inactive.
Screening CCOc1cc(C(N)=O)cc(Br)c1OCc1ccccc1 returned Sfp PPTase inh inactive, TCR act inactive, uPA generation inactive and ClpP mod inactive.
CC(C)CCN1NC2(CCCC(C)C2)NC1=S (centres undefined) was read as Sfp PPTase inh 71µM, TCR act inactive and uPA generation inactive.
For Cc1ccccc1OCC(=O)NC(Cc1c[nH]c2ccccc12)C(=O)O (centres undefined) the results were Sfp PPTase inh inactive, TCR act inactive and uPA generation inactive.
`COc1ccc(OC)c(C2=Nn3c(nnc3-c3ccco3)SC2)c1` gave Sfp PPTase inh 50µM, TCR act inactive, uPA generation inactive and ClpP mod inactive.
For C=CCn1c(C)cc(C2=NNC(=NCc3ccccc3)SC2)c1C the results were Sfp PPTase inh inactive, TCR act inactive and uPA generation inactive.
Cc1ccc(C(=O)NC(NCC2CCCO2)C(Cl)(Cl)Cl)cc1 (centres undefined) was read as Sfp PPTase inh inactive, TCR act inactive, uPA generation inactive and ClpP mod inactive.
Screening O=C(CCn1c2c(c3ccccc31)CCCC2)NNC(=O)c1ccccc1C(=O)O returned Sfp PPTase inh inactive, TCR act inactive, uPA generation inactive and ClpP mod inactive.
`CCn1c(=O)c(-[n+]2ccccc2)c(O)c2ccccc21` gave Sfp PPTase inh 12.6µM, TCR act inactive, uPA generation inactive and ClpP mod inactive.
Screening COC(=O)N1CCC[C@@]2(CCN(c3ccccc3)C2)C1 returned Sfp PPTase inh inactive.
Screening CCOC(=O)c1cn(CC)c2cc(N3CCOCC3)c(F)cc2c1=O returned Sfp PPTase inh inactive, TCR act inactive, uPA generation inactive and ClpP mod 31.6µM.
`CCOC(=O)CNC(=O)O[C@@H]1C(=O)c2cc(OC)ccc2O[C@H]1c1ccc(OC)c(Br)c1` gave Sfp PPTase inh inactive.
Screening Cc1ccc(-c2ccc(/C=N/c3ncn[nH]3)o2)cc1Cl returned Sfp PPTase inh 56.2µM, TCR act inactive, uPA generation inactive and ClpP mod inconclusive.

Screening results (PubChem BioAssay)
